The list is not random: actives were taken first. Their share in the collection is about 6.7%.
T cruzi growth-1: inhibitors of T. cruzi proliferation | AID 624255 | T. cruzi beta-gal in NIH3T3, GalScreen luminescence, 90 h | inhibition, % at 8.34 µM | 77,000 tested, 5.9% active;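 active = mean inhibition above about 93%, with at least 55% of replicates each passing it, limit read from the data, passing the limit was not always enough; inconclusive = only one of those two conditions holds; inactive = neither condition holds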
Pf Dd2 growth: blocks growth of Plasmodium falciparum Dd2 parasites; P. falciparum Dd2 growth, SYBR Green, 72 h; active compounds read low; 94,000 tested, 2.3% active; activity change, % at 10 µM; in the data active = activity change below about -80%; inconclusive = no clear call, values can overlap the other calls
C diff growth: C. difficile growth inhibition | Clostridium difficile clinical isolate growth, OD600, 24 h; active compounds read low | growth activity, negative = inhibition, % at 16 µg/mL (by protocol) | 86,000 tested, 0.25% active | AID 1259249;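 active = mean growth activity at or below -80% and every replicate also at or below -80%; inconclusive = mean at or below -80% but some replicate above -80%; inactive = mean growth activity above -80%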;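 note: 0% = DMSO wells and -100% = levofloxacin 16 µg/mL wells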
T cruzi growth-2: Trypanosoma cruzi proliferation inhibition | shares compounds with T cruzi growth-1 | T. cruzi beta-gal in NIH3T3, GalScreen luminescence, 90 h | inhibition, % at 8.35 µM | 5,600 tested, 72% active;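 active = mean replicate inhibition above about 95% and at least 55% of replicates individually reaching it, limit read from the data; inconclusive = only one of the two criteria is met; inactive = neither criterion is met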
T cruzi growth-3: Trypanosoma cruzi proliferation inhibition. shares compounds with T cruzi growth-1. inhibition, % at 2.09 µM. T. cruzi beta-gal in NIH3T3, GalScreen luminescence, 90 h. 5,600 tested, 21% active;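 active = mean inhibition above about 95%, with at least 55% of replicates also reaching it, limit read from the data; inconclusive = meets just one of the two conditions; inactive = meets neither condition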;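 note: plate controls were neutral control median for no effect and positive control median for full effect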
3T3 cytotox: cytotoxicity in mouse NIH/3T3 fibroblasts | shares compounds with T cruzi growth-1 | NIH/3T3 viability, CellTiter-Glo ATP luminescence, 90 h | cytotoxicity (signal decrease), % at 8.35 µM | 5,600 tested, 14% active | AID 651742;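 active = mean signal decrease across replicates above about 35% based on untreated-well scatter, with enough replicates individually passing, limit read from the data; inconclusive = no rule stated though some were filed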;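 note: 0% = median of neutral control wells and 100% = median of positive control wells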
3T3 cytotox 2: NIH/3T3 (mouse) viability loss. shares compounds with T cruzi growth-1. NIH/3T3 viability, CellTiter-Glo ATP luminescence, 90 h. inhibition, % at 24.9 µM. 5,600 tested, 56% active. AID 651744;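 active = mean loss of cell viability signal at or above a set limit, and enough replicates individually reaching it; inconclusive = meets only the mean limit or only the replicate share; inactive = meets neither condition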;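 note: 0% = median of neutral control wells and 100% = median of positive control wells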
* marks the source's active call; other numbers are inactive results; ? = inconclusive; / = no result shown; ! = a repeat was not active.

SMILES | T cruzi growth-1 | Pf Dd2 growth | C diff growth | T cruzi growth-2 | T cruzi growth-3 | 3T3 cytotox | 3T3 cytotox 2
CS(=O)(=O)Nc1ccc2c(c1)[C@@H]1C[C@H](CC(=O)NC3CCCC3)O[C@H](CO)[C@@H]1O2 | -48 | 30 | 3 | / | / | / | /
C[C@H]1CCCCO[C@H](CN(C)Cc2ccncc2)[C@@H](C)CN([C@@H](C)CO)C(=O)c2cc(NC(=O)Nc3ccc(C(F)(F)F)cc3)ccc2O1 | 99* | 14 | 6 | 100* | 93 | 22 | 83*
COc1ccc(S(=O)(=O)Nc2ccc3c(c2)CC(=O)N([C@H](C)CO)C[C@@H](C)[C@H](CN(C)Cc2ccccc2)O3)cc1 | 104* | 4 | -2 | 109* | 99* | -4 | 7
O=S(=O)(c1cccs1)N1CCCCN2[C@@H](CO)[C@H](c3ccc(Br)cc3)[C@@H]2C1 | 103* | -24 | 30 | 105* | 32 | -6 | 25
C[C@@H]1CCCCO[C@H](CN(C)Cc2ccc(Cl)c(Cl)c2)[C@@H](C)CN([C@@H](C)CO)C(=O)c2cc(NS(=O)(=O)c3cn(C)cn3)ccc2O1 | 39 | -75 | -15 | / | / | / | /
CCCC#Cc1ccc2c(c1)O[C@@H](CN(C)C(=O)C1CCC1)[C@@H](C)CN([C@@H](C)CO)S2(=O)=O | 105* | -29 | -1 | 110* | 42 | -22 | -37
O=C(Nc1ccc(F)cc1)N1CCCCN2[C@H](C1)[C@@H](c1ccc(-c3cccc(F)c3)cc1)[C@@H]2CO | 56 | 11 | 50 | / | / | / | /
C[C@H](CO)N1C[C@H](C)[C@@H](CN(C)C(=O)Nc2cccc(F)c2)Oc2cc(/C=C/c3ccccc3)ccc2S1(=O)=O | 121* | -58 | 8 | 99* | 114* | 13 | 35*
C[C@@H]1CN([C@H](C)CO)C(=O)c2cc(NC(=O)NC3CCCCC3)ccc2O[C@H]1CN(C)Cc1ccc(-c2ccccc2)cc1 | 105* | 10 | 30 | 104* | 13 | 25 | 17
C[C@@H]1CN([C@H](C)CO)C(=O)c2cc(NC(=O)Nc3ccc(C(F)(F)F)cc3)ccc2O[C@@H](C)CCCCO[C@H]1CN(C)S(=O)(=O)c1ccccc1 | 98* | -48 | 2 | 102* | 109* | 19 | 32
CN1c2ccc(C#Cc3cccnc3)cc2[C@H]2[C@H](CCN2S(=O)(=O)c2ccc(F)cc2)[C@H]1CO | 97* | ? | -4 | 102* | 111* | 37* | 42*
COc1ccc2c3c(n(C)c2c1)[C@@H](CO)N(C(=O)C1CCOCC1)CC31CCN(C(=O)C2CC2)CC1 | / | 21 | -7 | / | / | / | /
C/C=C/c1cnc2c(c1)C(=O)N([C@H](C)CO)C[C@@H](C)[C@H](CN(C)S(=O)(=O)c1ccccc1F)O2 | / | -12 | -2 | / | / | / | /
O=C(C[C@@H]1CC[C@@H]2[C@H](COC[C@H](O)CN2C(=O)Nc2ccc(F)cc2)O1)NC1Cc2ccccc2C1 | -11 | 1 | / | / | / | / | /
COc1ccc(NC(=O)Nc2ccc3c(c2)C(=O)N([C@@H](C)CO)C[C@@H](C)[C@@H](CN(C)S(=O)(=O)c2ccc(F)cc2)OCCCC[C@H](C)O3)cc1 | 37 | -27 | 10 | / | / | / | /
C[C@H]1CCCCO[C@@H](CN(C)S(=O)(=O)c2ccc(Cl)cc2)[C@@H](C)CN([C@@H](C)CO)C(=O)c2cc(NS(=O)(=O)c3ccc(Cl)cc3)ccc2O1 | 95 | -55 | 0 | / | / | / | /
COc1ccccc1CNC(=O)C[C@H]1C[C@@H]2c3cc(NC(=O)NC4CCCC4)ccc3O[C@@H]2[C@@H](CO)O1 | 109* | 0 | 4 | 29 | 23 | -2 | -2
C[C@@H]1CN([C@@H](C)CO)C(=O)c2cc(NC(=O)c3ccncc3)ccc2O[C@@H](C)CCCCO[C@@H]1CN(C)Cc1ccc2c(c1)OCO2 | 29 | -48 | -5 | / | / | / | /
C/C=C/c1ccc([C@H]2[C@@H](C#N)N(c3ncc(CC)s3)[C@H]2CO)cc1 | 101* | 8 | 0 | 106* | 100* | 2 | 18
CCNC(=O)[C@@H]1[C@@H](CO)[C@@H]2Cn3c(ccc(-c4cccnc4)c3=O)[C@H]1N2Cc1ccccc1 | 6 | 9 | -3 | / | / | / | /
CCC(=O)N(C)C[C@H]1Oc2cc(-c3ccc(F)cc3)ccc2S(=O)(=O)N([C@H](C)CO)C[C@@H]1C | 87 | -8 | -3 | / | / | / | /
Cc1noc(C)c1S(=O)(=O)N(C)C[C@H]1OCCCC[C@H](C)Oc2ccc(NC(=O)Nc3cccc4ccccc34)cc2C(=O)N([C@@H](C)CO)C[C@@H]1C | 100* | -85* | -5 | 109* | ? | 7 | 54*
C[C@H]1CN([C@@H](C)CO)C(=O)c2cccc(NC(=O)c3nc4ccccc4s3)c2O[C@H]1CN(C)S(C)(=O)=O | 50 | 31 | 0 | / | / | / | /
N#C[C@H]1[C@H](c2ccccc2C2=CCCCC2)[C@@H](CO)N1C(=O)NC1CCCCC1 | / | -19 | -3 | / | / | / | /
C[C@H]1CN([C@@H](C)CO)C(=O)c2cc(/C=C/c3ccccc3)cnc2O[C@@H]1CN(C)S(=O)(=O)c1ccccc1F | 126* | -70 | -7 | 104* | 64 | 18 | 37*
SMILES | T cruzi growth-1 | Pf Dd2 growth | C diff growth | T cruzi growth-2 | T cruzi growth-3 | 3T3 cytotox | 3T3 cytotox 2
CCCNC(=O)[C@@H]1[C@@H](CO)[C@@H]2Cn3c(ccc(-c4ccccc4F)c3=O)[C@@H]2N1C(=O)CC | 8 | 9 | -4 | / | / | / | /
Cc1noc(C)c1NC(=O)N[C@H]1CC[C@@H](CCNC(=O)C2CCCC2)O[C@H]1CO | / | -7 | -1 | / | / | / | /
C[C@@H]1CN([C@@H](C)CO)S(=O)(=O)c2ccc(-c3ccccc3)cc2O[C@H]1CN(C)C(=O)Nc1ccccc1F | 55 | -38 | / | / | / | / | /
COC(=O)[C@H]1[C@H](CO)[C@H]2Cn3c(ccc(-c4cccc(C(=O)N(C)C)c4)c3=O)[C@H]2N1CC1CC1 | 44 | / | 2 | / | / | / | /
COc1ccc2c3c([nH]c2c1)[C@@H](CO)N(C(=O)Nc1ccccc1F)CC31CN(C(=O)c2ccccc2F)C1 | / | -77 | 4 | / | / | / | /
CN1CCN(C(=O)C[C@H]2CC[C@H](NC(=O)Cc3ccccn3)[C@@H](CO)O2)CC1 | 37 | 4 | / | / | / | / | /
CC(C)CC#Cc1ccc([C@@H]2[C@@H](CO)N3CCCCN(S(=O)(=O)c4ccc(F)cc4)C[C@H]23)cc1 | 55 | -67 | 18 | / | / | / | /
COc1cccc(NC(=O)N[C@H]2CC[C@@H](CC(=O)N3CCCCC3)O[C@H]2CO)c1 | 3 | -6 | / | / | / | / | /
C[C@@H]1CN([C@H](C)CO)C(=O)c2cc(NS(=O)(=O)c3cccs3)ccc2O[C@@H](C)CCCCO[C@H]1CN(C)Cc1ccncc1 | 36 | -9 | 3 | / | / | / | /
C[C@@H]1CN([C@@H](C)CO)S(=O)(=O)c2ccc(/C=C/c3ccccc3)cc2O[C@H]1CN(C)C(=O)NC1CCCCC1 | / | -17 | 13 | / | / | / | /
C[C@@H]1CN([C@@H](C)CO)C(=O)c2cccc(N(C)C)c2O[C@@H]1CN(C)Cc1ccc(C(F)(F)F)cc1 | 104* | -6 | 7 | -25 | 4 | 20 | ?
COC(=O)N(C)C[C@@H]1OCc2ccccc2-c2ccccc2C(=O)N([C@@H](C)CO)C[C@@H]1C | 48 | 23 | / | / | / | / | /
